In PubChem BioAssay (NCATS):
Several values for one entry are separate records, joined by “and”; a condition that tells them apart may be missing. Equal values may be shown once. Records with an inconclusive call do not appear. A number with no mark means an inactive call. The call rests on the fitted dose curve; in most records, active means well fitted activation curve with a large enough effect in the signal ratio; inconclusive means small, poorly fitted or top-dose-only effect, or a change in a side signal; inactive means flat fitted curve, though single readings scatter; the % refers to the signal ratio.

Experiment: qHTS assay for small molecule activators of the nuclear factor-kappa B (NF-kB) signaling pathway (AID 651749); further: series mostly up to about 77 µM; % of control where 0% means no effect
Details: NF-kB-bla ME-180 cells, beta-lactamase FRET ratio, 16 h; activation: hits give high values
Text: National Center for Advancing Translational Sciences [NCATS] NIH Chemical Genomics Center [NCGC] U.S. Environmental Protection Agency [EPA] National Institutes of Environmental Health Sciences [NIEHS] National Toxicology Program [NTP] Assay Overview: Transcription factors and their stimulated target gene expression play pivotal roles across many cellular processes including responses to environmental stimuli. Proper regulation of associated pathways is critical to maintain cell health and function. Constitutive activation of transcription factor pathways has been implicated in tumors as it may block cellular functions such as apoptosis and lead to invasion and metastasis. One important transcription factor that stimulates gene expression in response to cytokines, UV radiation, and other stimuli is nuclear factor-kappa B (NF-kB). To measure activation of the NF-kB pathway, the NF-kB-bla ME-180 cell line stably expressed beta-lactamase reporter gene under the regulation of a NF-kB response element was obtained from Invitrogen. This assay allows measurement of the NF-kB pathway activity induced by compounds in a ME-180 cell line. This system quantitates NF-kB activity using a FRET-based assay system where beta-lactamase expression disrupts FRET, allowing for fluorescent measurement of activity.
Assay Protocol Summary: For toxicology screening, 2,000 cells in 5 uL/well were dispensed into black, clear-bottom 1536-well plates using a Multidrop Combi (Thermo Scientific) dispenser. Following transfer of 23 nL compound or DMSO vehicle by a pin tool, the plates were incubated 16 hr at 37C and 5% CO2.

SMILES | activation
Cc1ccc(S(=O)(=O)C(I)I)cc1 | -6%
Cc1ccc(C(=O)c2ccccc2)cc1 | 0.979%
CCC(C)(C)C1CCC(O)CC1 (stereo not given) | -0.533%
CCCCN(CCCC)CCCC | -1.19%
CCNc1nc(N)nc(Cl)n1 | -0.704% and -0.787%
CCCCCCCCCCCCCC(=O)OC | 0.501%
CCCCCCCCCCO | -0.272% and -0.916%
CCO[Si](CCC#N)(OCC)OCC | 0.629%
CCC(=O)OCCc1ccccc1 | 1.34%
CCC/C(=N\OCC)C1=C(O)CC(O)(CC(C)S(=O)(=O)CC)CC1=O (stereo not given) | -2.79%
CN(C)CCOCCN(C)C | 0.657%
CC(C)Cc1c(C(=O)O)c(C(F)F)nc(C(F)(F)F)c1C1=NCCS1 | 1.24%
CCCCOC(=O)c1ccccc1 | 0.836%
C/C=C/C=C/CCCCCCCO | -0.666%
O=C1CCCC/C=C/CCCCCCCCCO1 | -0.561%
C[Si]1(C)O[Si](C)(C)O[Si](C)(C)O1 | -0.149%
COc1nc(C)nc(NC(=O)NS(=O)(=O)c2ccccc2OCCCl)n1 | 0.852%
C=C(C)C(=O)OCCOCCOCCOC(=O)C(=C)C | -1.62%
C1=C/CC/C=C/CC/C=C/CC/1 | 0.104%
C=CC(=O)NC(C)(C)CS(=O)(=O)O | -1.64% and -0.911%

SMILES | activation
CN(C)c1nc(=O)n(C2CCC(O)CC2)c(=O)n1C (stereo not given) | -0.848%
O=C=NCCCCCCN=C=O | 0.731%
O=[N+]([O-])c1ccc2c(c1)Cc1ccccc1-2 | -1.58%
CCSC(=O)N(CC(C)C)CC(C)C | -0.513%
CC(C)CCCCCCCCCCCCCCC(=O)O | -0.531%
C/C=C/C/C=C\CCCCCCCCOC(C)=O | -0.792%
CCCCC/C=C\C/C=C\CCCCCCCC(=O)OC | -0.453%
CC1(C)C(=O)NC(=O)N1CO | -2.55%
CC1=CC2C3CC(C=C3C)C2C1 (stereo not given) | -0.782%
C=C(C)C(=O)OCCOC(=O)C(=C)C | -0.69%
CN(C)C(=O)Nc1ccccc1 | -1.78%
CN=C(N)NCC1CCOC1 (stereo not given) | -4.18%
CCCCCc1ccc(N)cc1 | 1.37%
CC(C)(C)C1CCC(O)CC1 (stereo not given) | 0.471%
CCCCCCCCCC(C)=O | 0.316%
CSc1ccc(Cl)cc1 | -1.66%
CCOC(=O)C1=NN(c2ccc(Cl)cc2Cl)C(C)(C(=O)OCC)C1 (stereo not given) | -1.4%
O=S(=O)(O)c1cc(S(=O)(=O)O)c2c(N=Nc3ccccc3)c(O)ccc2c1 | 1.12%
CCCCCCCCCCCCCCCCCCN | 0.495%
C=CCCCCCCCCC=O | -0.972%
